About 79,000 compounds went through this panel and 15% of them were active in at least one assay; those are over-represented in the sample as a whole. Unmarked numbers belong to inactive results. Active and inactive are the calls of the source. Cut-off read from the data, not from the text of the source: active = growth inhibition above about 70%; inactive = the rest.
Experiments:
[1] = NCI Yeast Anticancer Drug Screen. Data for the rad50 strain (AID 155);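 note: 0% = growth of vehicle-only cultures of the same strain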; details: S. cerevisiae rad50 strain growth inhibition, stronger effect = higher value; at 50.0 µM unless noted
How it was run: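 Relative growth inhibition (compound vs vehicle) was measured in yeast with a defined repair-gene alteration.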

[2] = NCI Yeast Anticancer Drug Screen. Data for the mec2-1 strain (AID 157); details: S. cerevisiae mec2-1 strain, stronger effect = higher value; at 50.0 µM unless noted
How it was run: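 Using mec2-1 yeast: add compound, measure growth, express inhibition versus vehicle-treated cultures.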

[3] = NCI Yeast Anticancer Drug Screen. Data for the sgs1 mgt1 strain (AID 161);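 note: 0% = growth of cultures given vehicle only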; details: S. cerevisiae sgs1 mgt1 strain, stronger effect = higher value; at 50.0 µM unless noted
How it was run: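 Growth of a repair-deficient yeast mutant was monitored after compound treatment and expressed as inhibition relative to vehicle-treated cultures.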

[4] = NCI Yeast Anticancer Drug Screen. Data for the cln2 rad14 strain (AID 165);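 note: 0% = growth equal to vehicle treated cultures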; details: S. cerevisiae cln2 rad14 strain, stronger effect = higher value; at 50.0 µM unless noted
How it was run: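 Yeast strain cln2 rad14, bearing defects in cell cycle control and DNA repair, serves as the test system; values reflect growth inhibition compared with vehicle.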

[5] = NCI Yeast Anticancer Drug Screen. Data for the bub3 strain (AID 167); details: S. cerevisiae bub3 mutant strain, stronger effect = higher value; at 50.0 µM unless noted
How it was run: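 Screening used yeast with an engineered genetic alteration affecting cell cycle control. Compound-exposed cultures were compared with vehicle cultures, and reduced growth was taken as inhibition.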

[6] = NCI Yeast Anticancer Drug Screen. Data for the mlh1 rad18 strain (AID 175); details: S. cerevisiae mlh1 rad18 strain growth inhibition, stronger effect = higher value; at 50.0 µM unless noted
How it was run: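 Steps: expose repair-defective yeast to compound; measure growth; express inhibition against vehicle-treated controls.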

Row | Compound | growth inhibition [1] | growth inhibition [2] | growth inhibition [3] | growth inhibition [4] | growth inhibition [5] | growth inhibition [6]
1 | O=S(=O)(O)c1cc(S(=O)(=O)O)c2cc(O)ccc2c1 | 0.6% | 3.35% | 13.4% | -18.6% | 5.35% | 28.4%
2 | CC(C)=Nn1cnc2c1NC(C)(C)N=C2C(N)=O | -18.8% | -17.2% | -12.2% | 7.85% | 14.8% | -15.6%
3 | COc1cc(CNc2nc3ccc(C(F)(F)F)cc3nc2-c2ccccc2)cc(OC)c1OC | -14.3% | -3.05% | -28.4% | -10.2% | 2.25% | -4.55%
4 | CC(=O)Nc1ccc(NCC(=O)Nn2cnc3ccc(S(=O)(=O)Nc4ccc(NC(C)=O)cc4)cc3c2=O)cc1 | 5.55% | -18.1% | 16.6% | 20.9% | -0.6% | 6.95%
5 | NC(N)=Nc1ccc(-c2ccc(N=C(N)N)cc2)cc1 | -9.35% | 6.4% | 0.85% | -22.2% | -24.9% | -7.95%
6 | CCc1ccccc1NC(=O)C(=O)CC(=O)c1sc(Nc2ccccc2Cl)nc1C | 6.25% | 6.15% | 26% | -16.6% | -2.65% | 15.1%
7 | COc1ccc(COC(=O)Nc2ccccc2F)c(OC)c1OC | 3.15% | -9.55% | 30.7% | -3.55% | 26.6% | 16.7%
8 | CCCc1cc(Cl)ccc1OCC(=O)O | 32.4% | 18.9% | 14.1% | 11.6% | 20.5% | 10.3%
9 | COc1ccc(C(NC(N)=O)c2cc3c(cc2OC(C)=O)OCO3)cc1 (stereo unspecified) | -7.25% | -1.95% | -6.65% | -9.05% | 5.7% | -0.4%
10 | COc1cc(N=Nc2c(N)nc(N)[nH]c2=O)c(OC)cc1Cl | -8.45% | 3.65% | -8% | 5.05% | 1.35% | 3%
11 | CN(C)c1ccc(C(c2ccc(C(c3ccc(N(C)C)cc3)c3ccc(N(C)C)cc3)cc2)c2ccc(N(C)C)cc2)cc1 | -6.55% | 4.8% | -22.1% | -0.8% | -10.8% | 14.6%
12 | O=C(c1ccccc1)c1ccc2c(c1)N=C(c1ccc(Cl)c(Cl)c1)CC(c1ccc3ccccc3c1)N2 (stereo unspecified) | 22.2% | 15.4% | -7% | -33.5% | -3.6% | 16.6%
13 | Clc1ccccc1/C=N\N=C\c1ccco1 | 8.3% | -14.1% | -9.05% | -40.4% | -11.1% | 14.4%
14 | CCOC(=O)CON=c1c2ccccc2ccc2ccccc12 | 4.05% | -5.85% | -22.5% | 3.4% | -10.2% | -2.45%
15 | O=C(O)COc1ccc(NC(=O)COc2ccc(Cl)c(Cl)c2)cc1 | 8.8% | -10% | -28.9% | -30.1% | 2.75% | 15.1%
16 | [Cu+2].[NH-]CC(=O)NC(Cc1ccccc1)C(=O)O.[NH-]CC(=O)NC(Cc1ccccc1)C(=O)O (stereo unspecified) | 30.9% | 2.4% | 10.6% | 17.5% | 0.9% | 10.6%
17 | FC(F)(F)COP1(OCC(F)(F)F)=NP(OCC(F)(F)F)(OCC(F)(F)F)=NP(OCC(F)(F)F)(OCC(F)(F)F)=N1 | -1.2% | 14.3% | -5.15% | -4.55% | -3.45% | 6.8%
18 | O=C(NC(Cc1ccc(I)cc1)C(=O)O)c1ccc(Br)cc1 (stereo unspecified) | -4.3% | -5.65% | 2.8% | 12.1% | -9.4% | -0.9%
19 | CCOC(=O)/C(F)=C/c1ccc(C#N)cc1 | 29.3% | -19.9% | -4.25% | 3.7% | 8.35% | 15.8%
20 | Brc1cc(Br)cc(CN2CCOCC2)c1 | 34% | 15.1% | 49.6% | 48% | 56.8% | 46.2%
21 | O=C(Nc1ccc(S(=O)(=O)c2ccc(F)cc2)cc1)OC1CCCCC1 | 35.9% | 5.85% | 38.9% | 18.1% | 4.4% | 18.4%

Row | Compound | growth inhibition [1] | growth inhibition [2] | growth inhibition [3] | growth inhibition [4] | growth inhibition [5] | growth inhibition [6]
22 | ClC1=C(Cl)C(Cl)(Cl)c2c3c(c4c(c21)C(Cl)(Cl)C(Cl)=C4Cl)C(Cl)(Cl)C(Cl)=C3Cl | -0.6% | 17.1% | 5.15% | -53.8% | 9.1% | 7.45%
23 | CCCCCCCCCCCCCCCC[N+](C)(C)CC#N | 99.4% (active) | 99.3% (active) | 99.2% (active) | 99% (active) | 99.2% (active) | 99.5% (active)
24 | C/C=C1\CC2C=CC1C2 (stereo unspecified) (tested in a mixture with another compound) | 5.35% | -15.4% | 3.25% | 0.5% | 11.6% | 8.15%
25 | Cc1c2cc[n+](C)cc2c(C)c2c1oc1ccccc12 | 82.5% (active) | 62.1% | 78.8% (active) | 55.9% | 75.1% (active) | -38%
26 | CC(C)COC(c1ccc2c(c1)OCO2)C(C)Br (stereo unspecified) | 34.5% | 39.5% | 22.4% | 0.3% | 48.5% | 58.5%
27 | CSc1nc(NC2OC(COC(C)=O)C(OC(C)=O)C(OC(C)=O)C2OC(C)=O)c(N=CC=Nc2c(NC3OC(COC(C)=O)C(OC(C)=O)C(OC(C)=O)C3OC(C)=O)nc(SC)[nH]c2=O)c(=O)[nH]1 (stereo unspecified) | -13.8% | -17.7% | -13.8% | -17.7% | 6.6% | 5.75%
28 | CC(C)NCC(O)COc1cccc2[nH]c3ccccc3c12 (stereo unspecified) | -2.75% | -8.45% | -8.5% | -36.4% | -0.8% | -0.4%
29 | O=C(NCc1ccccc1)C(=O)NCc1ccccc1 | 4.35% | -1.85% | -7.25% | 3.5% | -6.9% | 5%
30 | CC(=O)c1ccc2c(c1)sc1ccccc12 | 66.9% | -25.3% | -6.4% | -2.25% | 28.5% | 55.9%
31 | COc1ccc(/C=C/C(=O)c2sc(Nc3ccc([N+](=O)[O-])cc3)nc2C)cc1 | 39.2% | 7.45% | 5.35% | 36.8% | 27.5% | 46.4%
32 | Cc1ccc(NC(=O)CCCl)cc1 | 3.4% | -1.55% | 2.05% | -19.1% | -0.5% | -14.3%
33 | CN(C)/N=C/C=C1\N=C(c2ccccc2)OC1=O | 5.75% | -10.6% | -17.9% | -45.7% | -0.75% | -10.9%
34 | COc1cc(C(=O)O)cc(I)c1OC | -3.3% | 25.1% | 3.95% | -15.4% | -4.55% | -8.95%
35 | COc1ccc(C2S/C(=C\c3ccc([N+](=O)[O-])cc3)C(=O)N2NC(=O)Cc2ccccc2)cc1 (stereo unspecified) | 17.9% | -7.95% | 2.9% | -23.8% | 11.4% | 8.65%
36 | O=c1c(-c2ccccc2)c[nH]c2ccccc12 | 26.7% | 16.6% | 20.9% | 8.45% | -10.9% | 44.5%
37 | CCN(CC)CCNc1ccc2ncn3c4cc(=O)ccc4c(O)c1c23 | -2.3% | -31.5% | -46.4% | 7.9% | -7.85% | 4.3%
38 | COc1ccc(C2=Nc3ccccc3N=C(SC)C2)cc1 | 42.2% | -5.3% | 51.1% | 6.75% | 53.7% | 32.5%
39 | Cc1ccc2c(c1)C(C)(C)C(C)(C)C2(C)C | 1.5% | -0.8% | -0.05% | 0.4% | 3.8% | -0.1%
40 | COC(=O)c1[nH]c(=O)c2ccc([N+](=O)[O-])cc2c1O | -15.7% | 0.15% | -14.9% | 16.1% | -6.05% | -0.4%
41 | CC1(C)C2CC(C(=O)O)C1C2 (stereo unspecified) | 2.75% | 5.8% | 2.05% | 3.8% | -10.8% | -19.1%
